Screens as filed in PubChem BioAssay.
Calb FLC: affects C. albicans growth with fluconazole; C. albicans CaCi-2 (fluconazole-resistant clinical isolate) + fluconazole, Alamar Blue growth, 48 h; growth inhibition, % (concentration not given with the values); 300,000 compounds, 0.57% hits;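 active means growth inhibition above about 58% in most replicates, limit read from the data, passing the limit was not always enough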;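 further: all wells also contain fluconazole at 8 µg/ml as a sub-toxic cotreatment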
MPTP inh: blocks calcium-induced mitochondrial swelling. isolated mouse mitochondria, Ca2+ swelling absorbance, 30 min. inhibition, % at 10 µM. 360,000 compounds, 1.4% hits. AID 602449;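 active means inhibition of 50% or more, scaled per plate between neutral and stimulator controls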
SKKanGAS inh: SKKanGAS growth inhibition; inhibition, % at 7.5 µM; AID 1662; S. pyogenes SKKanGAS, kanamycin growth, BacTiter-Glo, 6 h; 300,000 compounds, 1.3% hits;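 active means mean replicate score, as percent of positive control median, at least 50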;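 further: strain carries kanamycin resistance gene driven by streptokinase promoter and grows in 40 µg/ml kanamycin; loss of luminescence reflects streptokinase promoter inhibition or plain growth inhibition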
CSC inhib: blocks cancer stem cells; cancer stem cell-like cells viability, luminescence; inhibition, % at 7.5 µM; 300,000 compounds, 1.1% hits; in the data active means inhibition above about 75%; tested in HMLE shEcad cells
Beta apoptosis: blocks beta cell apoptosis; INS-1E cytokine-induced death, ATP luminescence, 48 h; percent of positive-control rescue, neutral wells zero; protection from apoptosis, % (no concentration beside the values); 300,000 compounds, 0.8% hits; AID 435005;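 active means Every replicate reaches about 75%, or at least half do and their mean reaches it too, limit read from the data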;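 further: higher means more ATP so stronger rescue from cytokine killing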
Mdm2-MdmX inh: inhibitors of human Mdm2/MdmX interaction; 330,000 compounds, 3% hits; inhibition, % at 8 µM; SaOS-2 split-luciferase Mdm2/MdmX complementation, luminescence; AID 485346;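 active means inhibition of at least 50% at 8 µM in the primary screen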
Mdm2-MdmX conf: confirmation of human Mdm2/MdmX interaction inhibitors; Mdm2-MdmX binding, luminescent assay; 10,000 compounds, 55% hits; shares compounds with Mdm2-MdmX inh; inhibition, % at 8 µM; in the data active means inhibition above about 40%
Full FLuc ctr: counter-screen for Mdm2/MdmX inhibitors: full-length luciferase | AID 504607 | 6,200 compounds, 77% hits | shares compounds with Mdm2-MdmX inh | inhibition, % at 8 µM | SaOS-2 full-length luciferase counterscreen, luminescence;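 active means mean inhibition at 8 µM reaching about 37%, which flags the compound as non-specific, limit read from the data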;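 further: p53-null SaOS-2 cells with luciferase driven by a doxycycline-inducible promoter; compound on cells about two nights before reading with doxycycline added after day one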
A number is an active result; i = inactive; nt = no result shown. Shown are actives, neighbours in structure and some others; about 5.4% of the full set was active somewhere.

SMILES	Calb FLC	MPTP inh	SKKanGAS inh	CSC inhib	Beta apoptosis	Mdm2-MdmX inh	Mdm2-MdmX conf	Full FLuc ctr
CCc1ccc(-c2cc3c(=O)n(CC(=O)NCCN4CCCCC4C)nc(C)n3n2)cc1 (configuration not stated)	i	i	i	80.4	i	68.3	i	nt
O=C(N/N=C/c1cc(Cl)cc([N+](=O)[O-])c1O)c1ccc2c(c1)OCO2	i	i	i	i	i	i	nt	nt
CC(=O)Nc1ccc(C=NNc2nnc(NN=Cc3ccc(NC(C)=O)cc3)c3ccccc23)cc1	nt	i	nt	nt	nt	nt	nt	nt
CSc1ccc(CN(C)C(=O)c2cc3ccccc3o2)cc1	i	i	i	i	i	i	nt	nt
Cc1ccc(C)c(CN2CCC(CNC(=O)Nc3ccc(Cl)cc3)CC2)c1	i	i	i	i	i	i	nt	nt
CCNc1ccc(C(=O)OCC)cc1NC(=O)c1cccc(S(=O)(=O)N(C)c2ccccc2)c1	i	i	i	i	i	i	nt	nt
COc1cc([N+](=O)[O-])cc(/C=N/NC(=O)c2cccnc2)c1O	i	i	88	i	i	55	52	51
COC(=O)c1[nH]c2cc(OC)c(OC)cc2c1/C=N/Nc1ccccc1	i	i	i	i	i	78.7	i	84.5
O=C(Nc1ccc(-c2csc(Nc3cccc(C(F)(F)F)c3)n2)cc1)c1ccccc1	i	i	84.5	135.8	i	63.3	i	77.8
CCC(=O)Nc1sc(Cc2ccc3c(c2)OCO3)c(C)c1C(N)=O	i	i	i	i	i	i	nt	nt
NC(=O)c1ccc(Nc2ccc([N+](=O)[O-])cc2[N+](=O)[O-])cc1	i	i	i	i	i	i	nt	nt
COc1ccc(CC(=O)Nc2cccc(-c3nnc(-c4cccc(C)c4)o3)c2)cc1OC	i	i	i	i	106	93	61	41
C#CCn1ccc(O)c(Cc2c(F)cccc2Cl)c1=O	i	i	i	i	i	i	nt	nt
COc1cc(C(C(=O)NC(C)(C)C)N(Cc2ccccc2)C(=O)c2cnccn2)cc(OC)c1OC (configuration not stated)	i	i	i	i	i	i	nt	nt
O=C(COc1ccc(S(=O)(=O)N2CCOCC2)cc1)NCc1ccco1	i	i	i	i	nt	i	nt	nt
Cc1ccc(C)c(NC(=S)NC23CN4CN(CN(C4)C2)C3)c1	i	i	i	i	i	i	nt	nt
O=C(NCc1ccccc1)c1ccc(CSc2ccccc2)o1	i	i	i	i	i	i	nt	nt
NC(=O)N=Nc1c2[nH]c3ccccc3nc-2c2ccccc12	i	i	72.1	i	i	81.6	52.4	65.4
COc1ccc(-c2c3c(nc4sc5c(=O)[nH]c(C)nc5c24)CCC3)cc1	i	i	i	i	i	66.9	i	nt
CCOC(=O)c1ccccc1NC(=O)COc1cc(=O)n(CC)c2ccccc12	i	i	i	nt	i	i	nt	nt
Cc1ccc(S(=O)(=O)c2c(N)n(CCCN(C)C)c3nc4ccccc4nc23)cc1	i	i	i	nt	nt	54	i	nt
COc1ccc(/C(N)=N/OC(=O)c2c(-c3ccccc3Cl)noc2C)cc1OC	i	i	i	i	i	100	96	96
CCO[C@H]1OC(C(=O)NCc2nc3ccccc3[nH]2)=C[C@@H](c2ccc(C(F)(F)F)cc2)[C@@H]1CCCO	i	i	i	i	i	i	nt	nt
O=C(CN1CC(c2ccccc2)CC1=O)N/N=C/c1cc(Br)ccc1O (configuration not stated)	i	i	79.1	i	i	62.0	64.8	43.1
COc1ccc2c(/C=C/c3cc[n+](C)cc3)c[nH]c2c1	i	i	i	i	i	i	nt	nt
SMILES	Calb FLC	MPTP inh	SKKanGAS inh	CSC inhib	Beta apoptosis	Mdm2-MdmX inh	Mdm2-MdmX conf	Full FLuc ctr
Cc1cc(C)n(-c2nc(SCCN(C)C)c3c4c(sc3n2)COC(C)(C)C4)n1	i	i	i	i	i	54.3	58.2	52.7
Cc1ccccc1NC(=O)Cc1nc(-c2ccc3ccccc3c2)cs1	i	i	i	i	i	i	nt	nt
O=[N+]([O-])c1ccc(N2CCN(S(=O)(=O)c3ccccc3)CC2)cc1NCc1ccco1	i	nt	i	i	i	i	nt	nt
CCN1CCN(c2cc(C)c3cc(NC(=O)c4ccc(C)c(C)c4)ccc3n2)CC1	i	i	i	i	i	67.2	i	nt
COc1ccc(S(=O)(=O)N2CCOC23CCN(S(=O)(=O)c2cccs2)CC3)cc1	i	i	i	nt	nt	i	nt	nt
O=[N+]([O-])c1ccc2nc(-[n+]3c(-c4ccccc4)cc(-c4ccccc4)cc3-c3ccccc3)[nH]c2c1	i	i	i	i	i	80.9	61.9	56.7
COc1ccc(NC(=O)c2cc(CN3C(=O)c4ccccc4C3=O)ccc2OC)cn1	i	i	i	i	i	52.9	i	nt
CCc1cc2c(nc1CC)CCN(CC/C(C)=N/OC[C@H]1O[C@H](c3ccccc3)C=C[C@@H]1Oc1ccc(OC)cc1)C2	i	nt	i	nt	nt	54	41	65
COCC(=O)N/N=C/c1c(C)[nH]n(-c2ccccc2)c1=O	i	i	i	i	nt	i	nt	nt
CC1(C)Cc2c(c(N3CCCC3)nc3sc4c(N5CCNCC5)ncnc4c23)CO1	i	nt	i	i	nt	58	i	nt
Cc1cnc(CN(C)C(=O)c2cc(COc3c(F)cccc3F)on2)[nH]1	i	i	i	i	i	i	nt	nt
Cc1cccc(OCC(=O)Nc2ccc(N3CCN(S(C)(=O)=O)CC3)cc2)c1C	i	i	i	nt	i	96	i	nt
Cc1ccc(NC(=O)CSc2nc3ccccc3c3nc4ccccc4n23)cc1	i	i	i	i	i	80.9	58.0	69.9
O=C(CSc1nc2ccccc2c(=O)[nH]1)Nc1ccc(C(=O)O)cc1	i	i	i	nt	i	i	nt	nt
COc1ccc(C2Oc3ccccc3C3=C2C(c2cccs2)n2ncnc2N3)cc1 (configuration not stated)	i	i	78	i	i	72	70	i
C[C@@]12C(=O)Nc3cc(Cl)ccc3C(=O)N1[C@H]1c3cc(Br)ccc3OC[C@@H]1[C@@H]2c1ccccc1	nt	i	nt	i	i	67	72	i
O=c1[nH]cccc1-c1nc2ccccc2n1Cc1cccc(Cl)c1	i	i	i	i	i	i	nt	nt
CC(C)OC(=O)c1cccc(C(=O)Oc2ccccc2)n1	i	i	i	i	i	i	nt	nt
COc1ccccc1-c1ccc(=O)n(CC(=O)NCc2ccco2)n1	i	i	i	i	i	i	nt	nt
COc1ccc(NC(=O)/C(Cl)=C(/Cl)S(=O)Cc2ccc(Cl)cc2)cn1 (configuration not stated)	nt	i	nt	nt	nt	97.1	100.0	i
O=C(N/N=C/c1ccc([N+](=O)[O-])o1)c1cn2ccc3ccccc3c2n1	i	i	i	i	i	82	i	nt
